a7 integrin act: activates integrin-mediated alleviation for muscular dystrophy; alpha7betagal myoblasts, beta-gal FDG fluorescence, 48 h; Potency, µM (top dose mostly 38.3 µM), without a hit: top-dose activation, most hits filed as activators; 0.064% of 350,000 active;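 note: potency is the fitted concentration of half-maximal effect; 100% = response of the positive control SU9516; nearly all actives have a fitted effect of over 60% in size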
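alpha7betagal+/- myoblasts (passage 13, 250/well) treated 48 h at 37C with compounds at 1:260 dilution of DMSO stock. Lysed, then beta-galactosidase activity read as FDG fluorescence (ex 480/em 540) after 30 min, with pre-read for autofluorescence.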
ClpP mod: qHTS Assay for Activators of ClpP; ATP-dependent Clp protease proteolytic subunit (Bacillus subtilis (strain 168)), P80244; purified B. subtilis ClpP, FRET peptide cleavage, 20 min; Potency, µM (top dose mostly 57.5 µM), for the others: at the highest dose activity change, negative = active; 1.9% of 340,000 active; AID 651965, 2013; active = well fitted falling curve with a large enough effect; inconclusive = small, poorly fitted or top-dose-only effect; inactive = no such curve, though single readings can be large or run the other way; note: potency is the fitted concentration of half-maximal effect; the source files actives as falling curves though it sought activators and does not explain the sign; nearly all actives have a fitted effect of over 65% in size
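FRET quenching reversal measured ClpP activation: 10 microg/mL B. subtilis ClpP at pH 8 with the FRET-FV decapeptide, read at 430 nm after 320 nm excitation. The 20-min minus 0-min signal was scaled between DMSO/no-enzyme wells and ADEP (5.8 microM final).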
USP2a block: USP2a (human) protease inhibition | AID 463254 | Potency, µM (doses to about 38.3 µM), without a hit: top-dose activity change, negative = inhibition, actives largely listed as inhibitors | USP2 core, Ub-CHOP2 coupled fluorogenic reporter, 485/531 | O75604 | 0.01% of 330,000 active;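 note: potency is the fitted concentration of half-maximal effect; plate controls were DMSO wells for no effect and full inhibition by NEM control for full effect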
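USP2 core (10nM final) preincubated 30min RT with compound in 20mM Tris-HCl pH 8.0, 2mM CaCl2, 2mM beta-mercaptoethanol, 0.05% CHAPS; 25nM Ub-CHOP2 plus 25nM reporter substrate added, fluorescence (Ex485/Em531) read after 60min.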
IL-2 act: IL-2 activation. IL-2 activation reporter assay, cell-based qHTS; stimulated with anti-CD3/CD4/CD28 beads; in transgenic mouse T cells. activation, % (series mostly up to about 46 µM). 0.065% of 360,000 active; in the data active = activation above about 50%; inconclusive = mostly about 30% to 49%; note: 0% is about no effect
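Unstimulated transgenic mouse T cells; 60-min compound exposure; bead-based TCR/CD4/CD28 stimulation; 18 h culture, 37 degrees C; dual fluorescence (EGFP, DsRed) plate cytometry.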
Pin1 inh: inhibitors of human Pin1 | Q13526 | Pin1 FP peptide displacement, HiFluor488, 10 min | Potency, µM (titrated, usually from 115 µM), for inactives: at the highest dose activity, negative = inhibition, actives largely listed as inhibitors | 0.009% of 390,000 active | AID 504891; active = well fitted inhibition curve with a large enough effect in the polarisation, with a control signal flat, not every such curve was filed as active; inconclusive = small, poorly fitted or top-dose-only effect, or effect the other way, or a change in a side signal; inactive = no such curve, though single readings can be large or run the other way; the % refers to the polarisation; note: potency is the fitted concentration of half-maximal effect; % is set by controls: 0 for no effect and ±100 for the full control effect
Target sequence (Q13526 whole entry, looked up): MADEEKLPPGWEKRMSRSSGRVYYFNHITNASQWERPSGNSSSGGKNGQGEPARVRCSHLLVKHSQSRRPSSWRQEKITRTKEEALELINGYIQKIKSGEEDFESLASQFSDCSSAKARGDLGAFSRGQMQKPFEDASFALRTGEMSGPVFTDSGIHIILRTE
PKM2 act: activators of human pyruvate kinase M2. P14618. purified PKM2, Kinase-Glo ATP luminescence, activation; response scale: 0% is enzyme alone, no compound. Potency, µM (top dose mostly 57.5 µM), without a hit: at the top dose activation, actives largely listed as activators. 0.34% of 260,000 active; note: potency is the fitted concentration of half-maximal effect; % is set by controls: 0 for no effect and ±100 for the full control effect; nearly all actives have a fitted effect of over 55% in size
Target sequence (P14618 whole entry, looked up): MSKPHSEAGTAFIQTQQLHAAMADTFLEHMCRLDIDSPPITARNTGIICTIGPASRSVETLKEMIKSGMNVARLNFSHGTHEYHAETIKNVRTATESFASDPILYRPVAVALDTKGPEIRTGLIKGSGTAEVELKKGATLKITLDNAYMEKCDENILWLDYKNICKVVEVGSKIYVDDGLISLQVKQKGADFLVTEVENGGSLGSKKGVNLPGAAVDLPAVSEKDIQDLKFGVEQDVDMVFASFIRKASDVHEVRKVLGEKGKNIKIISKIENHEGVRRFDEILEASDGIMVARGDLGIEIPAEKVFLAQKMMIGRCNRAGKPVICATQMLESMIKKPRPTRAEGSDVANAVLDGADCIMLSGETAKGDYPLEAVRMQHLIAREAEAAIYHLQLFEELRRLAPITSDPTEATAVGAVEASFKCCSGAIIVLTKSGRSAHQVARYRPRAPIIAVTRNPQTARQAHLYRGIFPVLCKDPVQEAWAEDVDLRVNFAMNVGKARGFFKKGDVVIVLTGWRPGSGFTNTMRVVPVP
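hPK-M2, >95% pure; 0.1 mM ADP / 0.5 mM PEP final; imidazole pH7.2 buffer w/ 7 mM MgCl2, 50 mM KCl; 1 h RT; Kinase-Glo lum. Intermediate enzyme activity for dual inhibitor/activator qHTS.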
* hit, by the source's call; ! = not confirmed by another sample; [ ] = remark or other dose. Most compounds without a hit are left out; they make up all but 1.9% or so of the library. Unless noted, calls come from the whole dose curve; as a rule, active = well fitted curve in the direction sought with a large enough effect; inconclusive = small, poorly fitted or top-dose-only effect, or another doubt; inactive = no such curve, though single readings can be large; an effect the other way counts as inactive or inconclusive.

Screening Cc1ccc(S(=O)(=O)c2cn(C)c3cc(N4CCN(C)CC4)c(F)cc3c2=O)cc1 returned a7 integrin act 12%, ClpP mod 25µM*!, USP2a block 1%, IL-2 act -2, Pin1 inh -1% and PKM2 act 1%.
For COc1ccc(-c2nc3c(c4c2C[C@H](c2ccccc2)OC4)CN(S(=O)(=O)c2ccc(C#N)cc2)CC3)c(C)c1 the results were PKM2 act 3%[11.5 µM].
`CC1CCC/C(=C\Nc2ccccc2C(=O)O)C1=O` (stereo unspecified) gave a7 integrin act -24%, ClpP mod 22µM*, USP2a block 1%, IL-2 act -3, Pin1 inh -11% and PKM2 act 0%.
`CC1=C(C(=O)N2CCOCC2)C(c2ccccc2F)NC(=O)N1` (stereo unspecified) gave a7 integrin act -18%, USP2a block 3%, IL-2 act 2, Pin1 inh -13% and PKM2 act 1%.
Screening CC(=O)Nc1ccc(OC2=NS(=O)(=O)c3ccccc32)cc1 returned Pin1 inh 1%.
`Nc1cccc2[nH]c(=O)c3ccccc3c12` gave a7 integrin act -4%, ClpP mod 28µM*, IL-2 act -1 and Pin1 inh -1%.
Screening CCCc1cc(N2CCOCC2)n2nc(C)c(-c3ccccc3)c2n1 returned a7 integrin act -18%, ClpP mod -5%, USP2a block 4%, IL-2 act -2 and Pin1 inh 4%.
Screening CC[N+](C)(C)c1ccc(/C=C/c2ccc3ccccc3n2)cc1 returned ClpP mod -1%.
`CCNC(=O)c1c(O)c2ccccc2[nH]c1=O` gave a7 integrin act -34%, ClpP mod 25µM*, USP2a block -1%, IL-2 act -2, Pin1 inh -4% and PKM2 act 0%.
Screening Cc1ccc2c(c1)-c1c(cnc3cc(-c4ccc(Cl)cc4)nn13)CO2 returned ClpP mod 18µM* and Pin1 inh 5%.
Screening COC(=O)c1cc2c(ccn2-c2ccc(F)cc2)n1Cc1cccc(OC)c1 returned a7 integrin act -13%, ClpP mod 28µM*, USP2a block 0%, IL-2 act 0, Pin1 inh 4% and PKM2 act 6%.
For CN(C)c1ccc(C=O)cc1Cl the results were ClpP mod 0%.
Cc1ccc(O)c(C(=O)c2cnn(C(=O)COc3ccc(Cl)cc3)c2)c1 was read as a7 integrin act 0%, ClpP mod 16µM*, USP2a block 3%, IL-2 act -2, Pin1 inh 5% and PKM2 act inconclusive.
For COCCn1c(=NC(=O)c2ccc(S(=O)(=O)N3CCc4ccccc4C3)cc2)sc2cc(S(N)(=O)=O)ccc21 the results were a7 integrin act -28%, ClpP mod 14µM*, USP2a block -4%, IL-2 act -3, Pin1 inh 16% and PKM2 act -7%.
For CCCCNC(=O)[C@@H]1CSC2c3ccccc3C(=O)N21 (stereo partly specified) the results were a7 integrin act 14%, USP2a block 0%, IL-2 act 0 and Pin1 inh -8%.
Screening O=C(CSc1nnc(NC(=O)c2ccc3c(c2)OCO3)s1)NCc1ccco1 returned a7 integrin act 5%, ClpP mod 4.5µM*, USP2a block 0%, IL-2 act -1, Pin1 inh 10% and PKM2 act -6%.
O=C(COC(=O)c1ccc(NS(=O)(=O)c2cccs2)cc1)NCc1ccco1 was read as a7 integrin act -32%, ClpP mod -1%, USP2a block 4%, IL-2 act 2 and PKM2 act 14µM*.
Screening CCC(=O)Nc1ccc2c(c1)C(=O)N(C1CCCCC1)C2=O returned a7 integrin act -14%, ClpP mod 22µM*, USP2a block 2%, IL-2 act 0, Pin1 inh -4% and PKM2 act 16%.
For CCC(CC)C(=O)Nc1c(C(=O)N2CCN(c3ccccc3)CC2)oc2ccccc12 the results were a7 integrin act 13µM*, ClpP mod 0%, USP2a block -3%, IL-2 act -1 and Pin1 inh 1%.
`CCOc1nc(-c2ccc(OC)cc2)ccc1-c1noc(C)n1` gave a7 integrin act 2%, ClpP mod -8%, USP2a block 2%, IL-2 act 0, Pin1 inh 1% and PKM2 act -3%.
For CCN(CC)S(=O)(=O)c1ccc(OC)c(NC(=O)C(C)Oc2ccc3c(C)cc(=O)oc3c2)c1 (stereo unspecified) the results were a7 integrin act -22%, ClpP mod 25µM*, USP2a block 0%, IL-2 act 0, Pin1 inh 25% and PKM2 act 3%.
Cc1cc(C)nc(Sc2ccc(/C=C(\C#N)C(N)=O)o2)n1 was read as a7 integrin act -20%, ClpP mod 28µM*, USP2a block 5%, IL-2 act 1, Pin1 inh 7% and PKM2 act -13%.
For COc1ccc(-c2nc3c(c4c2C[C@H](c2ccccc2)OC4)CN(C(=O)NCCc2c[nH]c4ccccc24)CC3)c(C)c1 the results were PKM2 act -3%[11.5 µM].
For CC(=O)c1cc2ccc(O)cc2oc1=O the results were a7 integrin act -11%, ClpP mod 4%, USP2a block 4%, IL-2 act 0, Pin1 inh inconclusive and PKM2 act -6%.
Cn1c2cc(Br)sc2c2cnn(Cc3ccccc3F)c(=O)c21 was read as Pin1 inh -1%.
CCN1CCCC1Cn1cnc2c([nH]c3cccc(Cl)c32)c1=O (stereo unspecified) was read as a7 integrin act -19%, ClpP mod 32µM*, USP2a block 6%, IL-2 act 0, Pin1 inh -5% and PKM2 act 15%.
Screening Nc1c(C(=O)NCc2ccc(F)cc2)c2nc3ccccc3nc2n1CCCN1CCOCC1 returned a7 integrin act -71%, ClpP mod 35µM*, USP2a block -14%, IL-2 act 0, Pin1 inh 4% and PKM2 act 1%.
For COc1cc(OC)c2c(c1C(CCN1CCCC1)c1ccc(N(C)C)cc1)OC(=O)CC2c1ccc(N(C)C)cc1 (stereo unspecified) the results were Pin1 inh 51%.
Screening CCOc1ccc(N(C(C)=O)c2nc(C)cc(C)c2C#N)cc1 returned a7 integrin act 5%, ClpP mod 25µM*, USP2a block 1%, IL-2 act 0, Pin1 inh -9% and PKM2 act 0%.
For O=C1c2ccccc2NC(c2ccccc2O)N1Cc1ccco1 (stereo unspecified) the results were ClpP mod 5% and Pin1 inh 0%.

Source: PubChem
